What all share (experiment): NCI-60 one-dose screen, 48 h (100 = growth as untreated, 0 = no growth, -100 = all killed)
What all share (details): 10 µM unless noted

For test [1], the system named is SK-MEL-2 melanoma.
The test system of test [2] is EKVX NSCLC.
For test [3], the system named is SN12C renal.
Test [4] deals with UO-31 renal.
Test [5] deals with TK-10 renal.
In test [6] the test system is ACHN renal.
Test [7] concerns CAKI-1 renal.
For test [8], the system named is A498 renal.
In test [9] the test system is MOLT-4 leukemia.
Test [10] concerns SR leukemia.
Test [11] relates to RPMI-8226 leukemia.
In test [12] the test system is OVCAR-8 ovarian.
The test system of test [13] is OVCAR-5 ovarian.
Test [14] relates to OVCAR-4 ovarian.
Test [15] has as its system SK-OV-3 ovarian.
In test [16] the test system is IGROV1 ovarian.
For test [17], the system named is OVCAR-3 ovarian.
For test [18], the system named is HS 578T breast.
Test [19] has as its system NCI/ADR-RES ovarian.
Test [20] concerns CCRF-CEM leukemia.

Compounds without any hit were thinned out: in the full panel of roughly 83,000, 20% have a hit.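 Step 1: grow cells in 96-well plates. Step 2: add test compound at a single concentration. Step 3: incubate 48 h. Step 4: record percent growth.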 Values without a mark were called inactive. Active and inactive are the calls of the source. Rule for the calls: active = growth percent below 10; inactive = the rest.

As to `CC(CSc1n[nH]c(=S)s1)c1ccccc1` (configuration not stated), the growth in test [1] was 130%; in [2] it was 107%; in [3] it was 101%; in test [4], 77.4%; in test [5] it was 116%; in test [6], 116%. For the same compound, the growth in test [7] is 98.5%; in test [8] it was 108%; in [9] it was 91.2%; in test [10], 84.5%; in test [11] it was 103%; in [12], 109%. The growth in [13] is 127%; in [14], 94.1%; in test [15] it was 102%; in test [16] it was 110%; in test [17], 117%; in test [18] it was 108%. The growth in test [19] is 114%.
Take `COC1CC(C)C(OC)c2cc(O)cc(c2O)NC(=O)/C(C)=C/C=C\C(C)C(OC(N)=O)/C(C)=C\C(C)C1OC` (configuration not stated): the growth in test [1] was 39.4%; in test [2], 41%; in test [3], 30.3%; in test [4], -70.9% (active); in test [5], 68%; in [6], 28.5%. Moreover, the growth in test [7] was 54.2%; in [9], -23.4% (active); in test [10], -5.85% (active); in test [11], 1.65% (active); in test [13] it was 27.2%; in test [14], -39.9% (active). Further, the growth in test [15] was 16.1%; in [16] it was -0.486% (active); in test [17], 20.2%; in test [19] it was -67.2% (active).
For the compound `Cc1nn(CCO)c(C)c1N=[N+]([O-])c1c(C)nn(CCO)c1C`, the growth is 58.1% in test [1]; 23.4% in [2]; 60% in [3]; -93.6% (active) in test [4]; -46.9% (active) in test [5]; -42.8% (active) in test [6]. The growth in [8] was 105%; in [20] it was 1.91% (active); in test [11], -35% (active); in test [12] it was 79%; in test [13] it was 83.6%; in test [14], 13.7%. Also, the growth was 115% in test [15], -88.1% (active) in test [17], 103% in [18] and 96.1% in test [19].
On to `Cc1nnc(N/N=C/c2ccc([N+](=O)[O-])o2)[nH]c1=O`, for which the growth in test [1] was 7.95% (active); in [2], -17.2% (active); in test [3], 13.8%; in [4] it was 5.83% (active); in [5], -10.2% (active); in test [7] it was -23.3% (active). The growth in test [8] was -1.71% (active); in [9], 5.88% (active); in [10], 8.26% (active); in test [11] it was 42.1%; in test [12] it was 21.1%; in [13], -2.06% (active). For the same compound, the growth in test [14] is 29.4%; in [15] it was 10.4%; in [16], 21%; in [17], -7.14% (active); in [18] it was 22%.
`O=C1C=CC(=O)N1c1ccccc1`: the growth in test [1] is 103%; in test [2], 99.6%; in test [3] it was 84.4%; in test [4], 87.4%; in test [5], 105%; in [6], -37.3% (active). In addition, the growth in test [8] was 105%; in test [9] it was 42.2%; in [10] it was 45.2%; in [12] it was 99.5%; in [13] it was 96.4%; in test [15] it was 109%. The growth is 105% in [16], 1.28% (active) in test [17], 103% in test [18] and 97.7% in test [19].
For the compound `CC/C(=C(/CC)c1ccc(O)cc1)c1ccc(O)cc1`, the growth in test [1] was 54.6%; in [2], 64.7%; in test [3], 76%; in test [4], 73.2%; in test [6], 67.8%; in test [7] it was 45.8%. In addition, the growth is 81.4% in [8]; 48.8% in [20]; 39.9% in [9]; 21.1% in [10]; 61.7% in test [11]; 80.1% in test [12]. The growth was 76.8% in test [14]; 38.4% in [15]; 82.4% in [16]; 62.1% in [17]; 63% in test [18]; 40.8% in test [19].
In the case of `NC(=Nc1nc(-c2ccccn2)cc2ccccc12)c1ccccn1`, the growth was 66.5% in test [1]; 16.5% in [2]; 26.2% in [3]; 2.9% (active) in test [4]; 31.5% in test [5]; 8.11% (active) in test [6]. For the same compound, the growth is 2.97% (active) in test [7]; 0.348% (active) in test [20]; -3.87% (active) in [9]; 6.67% (active) in test [10]; -11.3% (active) in [11]; 27.1% in test [14]. For the same compound, the growth in [15] is 19.7%; in test [16], -9.19% (active); in [17], 29.3%; in test [19] it was -31.2% (active).
`COC(=O)c1cc([N+](=O)[O-])cc([N+](=O)[O-])c1Cl`: the growth in test [1] is 87.4%; in test [2], 98.1%; in test [3] it was 99.8%; in [4], 79.1%; in test [5] it was -41.3% (active); in test [6], 15.6%. Further, the growth in test [9] was 26.6%; in test [10], 30.9%; in test [11] it was 87.1%; in test [12], 76.1%; in [13] it was 97.9%; in test [14], 61%. Also, the growth in test [15] is 102%; in test [16] it was 95.7%; in test [17] it was -44.7% (active); in test [19] it was 99.1%.
`COc1ccc2c(c1)c(CC(=O)O)c(C)n2C(=O)c1ccc(Cl)cc1`: the growth in test [1] is 106%; in test [2] it was 95.9%; in test [3], 97.4%; in [4], 65.6%; in test [6] it was 95.3%; in test [7] it was 88.1%. The growth in [8] is 81.9%; in test [20] it was 89.7%; in test [9] it was 113%; in [10] it was 106%; in [11] it was 83.8%; in test [12], 104%. For the same compound, the growth is 102% in test [14]; 119% in test [15]; 99% in [16]; 125% in test [17]; 97.8% in [18]; 98% in [19].

These data come from PubChem BioAssay (NCI).
